Data on 31 compounds can be found in PubChem BioAssay (Tox21).

Several values for one entry are separate records, joined by “and”; a condition that tells them apart may be missing. Equal entries are not always repeated. Results filed as inconclusive are left out. Where a structure was tested more than once in an assay, its records may differ in their call. Activity calls are given as the source filed them. Unless noted, calls follow the shape of the dose curve; as a rule, active = well fitted curve in the direction sought with a large enough effect in the repeat runs; inconclusive = weak or mixed curves; inactive = no such curve, though single readings can be large; an effect the other way counts as inactive or inconclusive.

Experiment [1] in a line: qHTS assay to identify small molecule antagonists of the sonic hedgehog signaling (Shh) pathway (AID 1259369; calls by dose curve; also: nearly all actives have a fitted effect of over 45% in size; also: potency is read from the fitted curve at half-maximal effect). A digest of the protocol:
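Inhibition of Shh signalling is measured as reduced Gli1-response-element firefly luciferase output in an NIH/3T3-derived stable reporter clone stimulated with conditioned medium for 24hr.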
(qHTS replaces the single test concentration by a dilution series.)

Experiment [2] in a line: qHTS assay to identify small molecule agonists of the androgen receptor (AR) signaling pathway in the presence of an antagonist - cell viability counter screen (AID 1259379).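 Also: MDA-kb2 human breast cancer cells carrying an MMTV luciferase reporter; series mostly up to about 92 µM; nearly all actives have a fitted effect of over 25% in size.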 The essentials:
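Fluorescence from CellTiter-Fluor, added after 15 hr and read 1 hr later, gave cell viability. Cells were MDA-kb2 exposed to compounds (15 concentrations) in the presence of 3.0uM nilutamide at 37C, 0% CO2.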

Experiment [3] is described as follows: qHTS assay to identify small molecule agonists of the estrogen receptor beta (ER-beta) signaling pathway - cell viability counter screen (AID 1259380). Also: nearly all actives have a fitted effect of over 30% in size. The essentials: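 Same-well viability counter screen. Cells: ER-beta-UAS-bla HEK293T, plated 6 hr before compound, in 2% charcoal-stripped FBS. Compound exposure 16 hr, 37C; viability by CellTiter-Glo luminescence after 30 min at room temperature.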

Experiment [4] can be described thus: qHTS assay to identify small molecule antagonists of the estrogen receptor beta (ER-beta) signaling pathway - cell viability counter screen (AID 1259382). Also: series mostly up to about 92 µM; nearly all actives have a fitted effect of over 55% in size. A digest of the protocol: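 Following a 6 hr plating period, HEK293T cells carrying a UAS-driven beta-lactamase reporter under ER-beta control received compounds and 1nM E2 (final). After 16 hr at 37C and 2 hr substrate loading, CellTiter-Glo luminescence indicated viability.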

Experiment [5] in a line: qHTS assay to identify small molecule agonists or antagonists of the thyroid stimulating hormone receptor (TSHR) signaling pathway - wild type cell line counter screen (AID 1259384; calls by dose curve). The essentials: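 Wild-type Hek293 cells, 800/well, 18 h at 37C, then compound with Ro20-1724 for 30 min RT. cAMP by HTRF (cAMP-d2/anti-cAMP cryptate), 1 h RT, fluorescence read. 15 concentrations, triplicates.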

The target of experiment [6] is Androgen receptor (Homo sapiens) (UniProt P10275). As to the kind of experiment: qHTS assay to identify small molecule agonists of the androgen receptor (AR) signaling pathway in the presence of an antagonist (AID 1259381; calls by dose curve; also: nearly all actives have a fitted effect of over 15% in size). The essentials: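 Cells are MDA-kb2 (human breast carcinoma, MMTV-luc, AR/GR responsive). Nilutamide is present at 3.0uM final throughout; compounds are added at 15 concentrations and incubated 16hr at 37C before ONE-Glo luminescence detection.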
Chain of Androgen receptor (Homo sapiens) (P10275 whole entry, looked up): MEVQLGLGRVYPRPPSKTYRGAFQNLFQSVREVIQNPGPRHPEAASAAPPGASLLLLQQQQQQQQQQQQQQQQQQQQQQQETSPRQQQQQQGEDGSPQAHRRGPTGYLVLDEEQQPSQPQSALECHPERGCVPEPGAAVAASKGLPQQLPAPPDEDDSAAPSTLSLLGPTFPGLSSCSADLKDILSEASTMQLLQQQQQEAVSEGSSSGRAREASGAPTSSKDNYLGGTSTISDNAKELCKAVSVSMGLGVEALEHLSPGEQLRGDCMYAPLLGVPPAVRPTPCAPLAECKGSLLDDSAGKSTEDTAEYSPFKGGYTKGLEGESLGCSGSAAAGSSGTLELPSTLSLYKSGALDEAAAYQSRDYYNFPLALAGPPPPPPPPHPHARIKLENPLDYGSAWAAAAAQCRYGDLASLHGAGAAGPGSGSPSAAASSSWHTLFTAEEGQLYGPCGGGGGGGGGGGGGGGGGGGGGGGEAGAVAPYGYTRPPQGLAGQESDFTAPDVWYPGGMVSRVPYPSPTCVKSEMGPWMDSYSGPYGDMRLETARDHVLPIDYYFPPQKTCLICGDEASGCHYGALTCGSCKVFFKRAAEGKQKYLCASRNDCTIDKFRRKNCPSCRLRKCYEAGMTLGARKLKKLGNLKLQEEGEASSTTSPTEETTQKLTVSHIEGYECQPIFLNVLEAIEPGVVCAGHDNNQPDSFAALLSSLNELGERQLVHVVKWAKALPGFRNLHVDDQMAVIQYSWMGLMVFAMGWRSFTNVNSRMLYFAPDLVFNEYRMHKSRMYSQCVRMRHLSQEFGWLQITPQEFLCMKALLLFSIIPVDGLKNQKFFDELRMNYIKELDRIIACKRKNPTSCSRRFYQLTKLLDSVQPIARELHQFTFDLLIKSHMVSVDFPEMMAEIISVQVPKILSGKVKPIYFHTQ

The target of experiment [7] is Estrogen receptor (Homo sapiens) (UniProt P03372). As to the kind of experiment: qHTS assay to identify small molecule agonists of the estrogen receptor alpha (ER-alpha) signaling pathway in the presence of an antagonist (AID 1259383; calls by dose curve; also: top concentration of the series differs between compounds; nearly all actives have a fitted effect of over 15% in size). The essentials: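 Cells are hormone-deprived for 5 days (charcoal-stripped FBS, no phenol red), plated for 24hr, spiked with 10.0nM ICI-182,780, then dosed at 15 concentrations. After 22hr at 37C, ONE-Glo luminescence reports ERE-luciferase activity.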
Chain of Estrogen receptor (Homo sapiens) (P03372 whole entry, looked up): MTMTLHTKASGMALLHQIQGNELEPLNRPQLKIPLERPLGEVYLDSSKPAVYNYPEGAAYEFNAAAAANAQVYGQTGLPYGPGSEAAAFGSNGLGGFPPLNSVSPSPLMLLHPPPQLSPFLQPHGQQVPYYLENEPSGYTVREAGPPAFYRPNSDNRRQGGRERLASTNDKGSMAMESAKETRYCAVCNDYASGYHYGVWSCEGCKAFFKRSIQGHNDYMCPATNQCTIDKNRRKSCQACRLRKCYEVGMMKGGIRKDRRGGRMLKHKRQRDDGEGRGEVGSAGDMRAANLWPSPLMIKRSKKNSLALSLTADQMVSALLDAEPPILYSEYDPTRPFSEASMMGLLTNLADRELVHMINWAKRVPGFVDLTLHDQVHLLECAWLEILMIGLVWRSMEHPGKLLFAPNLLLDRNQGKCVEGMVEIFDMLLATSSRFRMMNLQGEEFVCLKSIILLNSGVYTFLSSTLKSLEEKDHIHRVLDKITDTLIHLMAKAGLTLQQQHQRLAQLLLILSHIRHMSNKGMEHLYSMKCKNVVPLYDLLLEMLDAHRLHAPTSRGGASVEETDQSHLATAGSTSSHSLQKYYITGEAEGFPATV

Experiment [8] has as its target Thyrotropin receptor (Homo sapiens) (UniProt P16473). As to the kind of experiment: qHTS assay to identify small molecule antagonists of the thyroid stimulating hormone receptor (TSHR) signaling pathway (AID 1259385; calls by dose curve; also: nearly all actives have a fitted effect of over 20% in size). The essentials: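 TSHR-HEK293 cells (800/well) plated 18 h, then compounds with Ro20-1724 and TSH at 1.5 ng/mL final, 30 min at room temperature. cAMP quantified by HTRF (cAMP-d2/anti-cAMP-cryptate, 1 h); 15 concentrations in triplicate.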

The target in experiment [9] is Estrogen receptor beta (Homo sapiens) (UniProt Q92731). The experiment in a line: qHTS assay to identify small molecule agonists of the estrogen receptor beta (ER-beta) signaling pathway (AID 1259377; active = well fitted activation curve with a large enough effect in the signal ratio in the repeat runs, not every such curve was filed as active; the % refers to the signal ratio; also: potency is read from the fitted curve at half-maximal effect). A digest of the protocol:
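Ratiometric beta-lactamase FRET read-out came after 2 h substrate loading at room temperature. It followed 16 h compound treatment at 37C of GripTite HEK293T cells carrying a UAS-bla reporter, plated in 2% charcoal-stripped FBS medium.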

The target is the same in experiment [10]. The experiment in a line: qHTS assay to identify small molecule antagonists of the estrogen receptor beta (ER-beta) signaling pathway (AID 1259378; active = well fitted inhibition curve with a large enough effect in the signal ratio in the repeat runs, not every such curve was filed as active; the % refers to the signal ratio). A digest of the protocol: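 ER-beta-UAS-bla HEK293T cells in 2% charcoal-stripped FBS medium treated with compound plus 1nM final 17-beta-estradiol for 16 hr at 37C. Beta-lactamase reporter read by FRET substrate fluorescence after 2 hours at room temperature.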

Chain of Thyrotropin receptor (Homo sapiens) (P16473 whole entry, looked up): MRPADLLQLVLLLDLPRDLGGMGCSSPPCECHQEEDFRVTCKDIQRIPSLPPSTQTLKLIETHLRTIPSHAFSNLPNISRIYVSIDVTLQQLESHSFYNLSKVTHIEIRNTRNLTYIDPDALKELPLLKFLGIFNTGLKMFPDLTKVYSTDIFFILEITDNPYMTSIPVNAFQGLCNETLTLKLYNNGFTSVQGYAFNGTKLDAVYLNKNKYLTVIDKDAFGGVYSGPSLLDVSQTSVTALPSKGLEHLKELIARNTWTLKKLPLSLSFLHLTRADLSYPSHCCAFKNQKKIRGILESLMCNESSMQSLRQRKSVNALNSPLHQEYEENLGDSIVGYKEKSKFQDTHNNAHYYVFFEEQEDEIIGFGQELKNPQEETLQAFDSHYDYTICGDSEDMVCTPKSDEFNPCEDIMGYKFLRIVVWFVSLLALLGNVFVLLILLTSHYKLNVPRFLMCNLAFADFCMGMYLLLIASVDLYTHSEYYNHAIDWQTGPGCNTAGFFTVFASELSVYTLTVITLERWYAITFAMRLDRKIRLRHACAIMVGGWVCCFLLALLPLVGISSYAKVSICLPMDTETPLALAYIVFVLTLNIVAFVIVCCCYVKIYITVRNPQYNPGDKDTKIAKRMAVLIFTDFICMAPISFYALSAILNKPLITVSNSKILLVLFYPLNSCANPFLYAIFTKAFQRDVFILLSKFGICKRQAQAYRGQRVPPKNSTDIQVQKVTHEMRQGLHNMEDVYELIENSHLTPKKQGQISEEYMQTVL
Chain of Estrogen receptor beta (Homo sapiens) (Q92731 whole entry, looked up): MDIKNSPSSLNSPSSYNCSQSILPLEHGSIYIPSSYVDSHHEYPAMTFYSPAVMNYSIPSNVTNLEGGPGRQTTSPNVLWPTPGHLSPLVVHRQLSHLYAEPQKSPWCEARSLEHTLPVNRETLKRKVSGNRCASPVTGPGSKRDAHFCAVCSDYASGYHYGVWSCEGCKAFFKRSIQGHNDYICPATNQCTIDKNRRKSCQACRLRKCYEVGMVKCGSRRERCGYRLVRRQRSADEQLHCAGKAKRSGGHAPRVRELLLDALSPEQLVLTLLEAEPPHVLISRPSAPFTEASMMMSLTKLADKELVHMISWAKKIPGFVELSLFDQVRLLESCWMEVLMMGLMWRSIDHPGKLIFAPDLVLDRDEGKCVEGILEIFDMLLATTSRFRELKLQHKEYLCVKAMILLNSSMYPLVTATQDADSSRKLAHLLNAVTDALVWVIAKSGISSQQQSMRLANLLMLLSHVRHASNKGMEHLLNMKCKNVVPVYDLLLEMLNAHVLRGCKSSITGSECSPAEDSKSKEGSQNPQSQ

For the compound `OC1C(O)C(O)C(O)C(O)C1O` (configuration not stated), the Potency entry in experiment [1], in [2] and in experiment [3] was “inactive” throughout. In addition, the compound was called inactive in experiment [4] and in experiment [5].

Turning to `CC(C)=CCl`, the Potency result in [1], in [2] and in experiment [3] was “inactive” each time. For the same compound, the call in [4] and in experiment [5] was inactive.

On to `COc1ccc(C)cc1N`, for which the Potency entry in experiment [1], in experiment [2], in experiment [6] and in experiment [7] was “inactive” each time. The outcome in experiment [4] and in experiment [8] was inactive.

On to `CC(C)(Oc1ccc(CCNC(=O)c2ccc(Cl)cc2)cc1)C(=O)O`, for which the Potency result in experiment [1], in experiment [2], in experiment [3] and in experiment [7] was “inactive” each time. The outcome in [4] and in experiment [5] was inactive.

For the compound `CCCCCCC=O`, the Potency entry in experiment [1], in experiment [2], in experiment [3] and in experiment [7] was “inactive” throughout. In addition, the compound was classed as inactive in experiment [4] and in experiment [8].

With `O=C1CCCC1`, the Potency entry in experiment [9], in [10], in experiment [2] and in [3] was “inactive” each time. Further, in experiment [4], the result was inactive.

As for `O=C(O)Cn1c(=O)n(Cc2ccc(Br)cc2F)c(=O)c2ccc(Cl)cc21`, the Potency result in [9], in [10], in experiment [2], in [3], in experiment [6] and in experiment [7] was “inactive” each time. In addition, in experiment [4], the outcome was inactive.

Consider `NC(=S)NNC(N)=S`, for which the Potency entry in experiment [1], in experiment [2] and in experiment [3] was “inactive” each time. The compound was classed as inactive in experiment [4], in experiment [5] and in experiment [8].

Regarding `CCCOC(=O)c1ccccc1`, the Potency result in [1], in experiment [2] and in [3] was “inactive” in each case. The result in [4] and in [8] was inactive.

On to `O=C(O)c1ccc(S(=O)(=O)N(Cl)Cl)cc1`, for which the Potency entry in experiment [1], in [9], in experiment [10] and in experiment [2] was “inactive” throughout. For the same compound, the compound was classed as inactive in experiment [4] and in [8].

Consider `CCCCCCO`, for which the Potency entry in [1] and in experiment [2] was “inactive” throughout. The compound was called inactive in experiment [4] and in experiment [5].

As to `COC(=O)CCCC(=O)OC`, the Potency result in experiment [1], in experiment [2] and in [3] was “inactive” throughout. In addition, the compound was classed as inactive in experiment [4], in [5] and in experiment [8].

On to `C=C(C)C(=O)OCC(C)C`, for which, in experiment [1], the Potency was 619 nM (active) and inactive. For the same compound, the Potency result in [9], in experiment [10] and in experiment [2] was “inactive” in each case. The compound was called inactive in experiment [4] and in experiment [8].

Take `O=[N+]([O-])c1ccc2nc[nH]c2c1`: the Potency result in experiment [1], in experiment [9], in experiment [10] and in experiment [2] was “inactive” each time. The compound was classed as inactive in experiment [4] and in [8].

Take `CC1(C)CC(N)CC(C)(CN)C1` (configuration not stated): the Potency entry in experiment [1], in experiment [2] and in experiment [3] was “inactive” in each case. The result in [4], in [5] and in experiment [8] was inactive.

Regarding `COc1ccccc1OCC(O)CO` (configuration not stated), the Potency result in experiment [9], in experiment [10], in experiment [2], in [3] and in [6] was “inactive” each time. Further, in experiment [4], the compound was called inactive.

As for `CC(O)CC(C)(C)O` (configuration not stated), the Potency entry in [1] and in [2] was “inactive” in each case. Besides, the call in experiment [4] was inactive.

Take `CC(=O)CCC=C(C)C`: the Potency result in experiment [1] and in experiment [2] was “inactive” each time. The outcome in experiment [4] and in experiment [8] was inactive.

As to `CC(C)OC(=O)COc1ccc(Cl)cc1Cl`, the Potency entry in [1], in experiment [2], in experiment [3] and in [7] was “inactive” in each case. Also, the outcome in experiment [4] and in [8] was inactive.

`CC(C)CCCCCCCOC(=O)CCCCC(=O)OCCCCCCCC(C)C`: the Potency result in experiment [1], in [2] and in experiment [3] was “inactive” in each case. For the same compound, the outcome in experiment [4] and in [8] was inactive.

As for `CNC(=O)Oc1ccc2c(c1)[C@]1(C)CCN(C)[C@@H]1N2C`, the Potency result in experiment [1], in [2], in experiment [3] and in [7] was “inactive” in each case. Also, the result in [4] and in [5] was inactive.

With `Brc1ccc(Br)c(Br)c1`, the Potency entry in [1], in experiment [10], in experiment [2] and in [7] was “inactive” each time. Further, the result in [4] and in experiment [5] was inactive.

For `C[C@]12CC[C@@H]3c4ccc(O)cc4CC[C@H]3[C@@H]1C[C@@H](O)[C@@H]2O`, the Potency in [1] was 13.7 µM (active) and 5.96 µM (active); in experiment [9], 4.3 nM (active) and 3 nM (active). For the same compound, the Potency result in experiment [2] was “inactive”. Moreover, the compound was called inactive in [4] and in experiment [5].

On to `CC1(C)NC(=O)NC1=O`, for which the Potency entry in experiment [1], in experiment [2] and in [3] was “inactive” throughout. Also, the call in [4], in experiment [5] and in experiment [8] was inactive.

As for `CC1(C)S[C@@H]2[C@H](NC(=O)COc3ccccc3)C(=O)N2[C@H]1C(=O)O`, the Potency entry in experiment [1], in experiment [2] and in experiment [7] was “inactive” throughout. Also, the call in experiment [4], in [5] and in [8] was inactive.

In the case of `CCCCC(C=O)CC` (configuration not stated), the Potency entry in experiment [9], in experiment [10], in experiment [2] and in [7] was “inactive” throughout. Besides, the call in experiment [4] was inactive.

For the compound `c1ccc2c(c1)Cc1ccccc1-2`, the Potency result in experiment [9], in [10], in experiment [2] and in experiment [3] was “inactive” each time. Further, the call in [4] and in experiment [8] was inactive.

Turning to `CCCCCCCCCCO`, the Potency result in experiment [9], in [2], in experiment [3] and in experiment [7] was “inactive” each time. Besides, the compound was called inactive in experiment [4] and in experiment [8].

In the case of `C=CCc1ccc(OC)c(OC)c1`, the Potency entry in experiment [9], in experiment [10], in experiment [2] and in [3] was “inactive” each time. Also, the result in experiment [4] and in experiment [5] was inactive.

On to `C=Cc1ccc(C)cc1`, for which the Potency result in experiment [9], in experiment [10], in [2] and in experiment [3] was “inactive” in each case. For the same compound, the outcome in experiment [4] was inactive.

Take `Clc1ccccn1`: the Potency entry in experiment [9], in [10] and in experiment [2] was “inactive” each time. Moreover, the call in experiment [4], in [5] and in [8] was inactive.
